Measured values as given in the supplement of paper PMC8728848.
About 410 targets per protein were measured; listed, in parts, are those with the strongest signals and a random draw of the rest.

What was measured:
Assay in all cases: glycan array binding signal (z-score within array); higher = stronger binding
Details in all cases: glycan notation: IUPAC condensed, linker removed
GalNAc(a1-3)GalNAc = molecular target: GalNAc(a1-3)GalNAc
In short: (§1)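 Negative Z-scores can be read as non-binding. The Z-score is calculated within each array and then averaged across arrays of one protein sequence at different concentrations or buffers and across linkers. Arrays, 3228 in all, were curated from the Consortium for Functional Glycomics database and kept only where the protein sequence was available.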

GalNAc6S(b1-4)GlcNAc = molecular target: GalNAc6S(b1-4)GlcNAc
In short: as §1

Glc(b1-6)Glc = molecular target: Glc(b1-6)Glc
In short: as §1

[1] = molecular target: GlcNAc(a1-3)Gal(b1-4)GlcNAc
In short: as §1

[2] = molecular target: GlcNAc(a1-4)Gal(b1-4)GlcNAc(b1-3)Gal(b1-4)GlcNAc(b1-3)Gal(b1-4)GlcNAc
In short: as §1

[3] = molecular target: GlcNAc(a1-4)Gal(b1-4)GlcNAc(b1-3)Gal(b1-4)[Fuc(a1-3)]GlcNAc(b1-3)Gal(b1-4)[Fuc(a1-3)]GlcNAc
In short: as §1

[4] = molecular target: GlcNAc(b1-2)Man(a1-3)[GlcNAc(b1-2)Man(a1-6)]Man(b1-4)GlcNAc(b1-4)GlcNAc
In short: as §1

[5] = molecular target: GlcNAc(b1-3)Gal(b1-4)GlcNAc(b1-3)Gal(b1-4)GlcNAc(b1-3)Gal(b1-4)GlcNAc(b1-2)Man(a1-3)[GlcNAc(b1-3)Gal(b1-4)GlcNAc(b1-3)Gal(b1-4)GlcNAc(b1-3)Gal(b1-4)GlcNAc(b1-2)Man(a1-6)]Man(b1-4)GlcNAc(b1-4)GlcNAc
In short: as §1

[6] = molecular target: GlcNAc(b1-3)Gal(b1-4)GlcNAc(b1-3)Gal(b1-4)GlcNAc(b1-3)Gal(b1-4)GlcNAc(b1-3)Gal(b1-4)GlcNAc(b1-2)[GlcNAc(b1-3)Gal(b1-4)GlcNAc(b1-3)Gal(b1-4)GlcNAc(b1-3)Gal(b1-4)GlcNAc(b1-3)Gal(b1-4)GlcNAc(b1-6)]Man(a1-6)[GlcNAc(b1-3)Gal(b1-4)GlcNAc(b1-3)Gal(b1-4)GlcNAc(b1-3)Gal(b1-4)GlcNAc(b1-3)Gal(b1-4)GlcNAc(b1-2)Man(a1-3)]Man(b1-4)GlcNAc(b1-4)[Fuc(a1-6)]GlcNAc
In short: as §1

[7] = molecular target: GlcNAc(b1-3)Gal(b1-4)GlcNAc(b1-3)[GlcNAc(b1-3)Gal(b1-4)GlcNAc(b1-3)]GalNAc
In short: as §1

Kdn(a2-3)Gal(b1-3)GlcNAc = molecular target: Kdn(a2-3)Gal(b1-3)GlcNAc
In short: as §1

Kdn(a2-3)Gal(b1-4)GlcNAc = molecular target: Kdn(a2-3)Gal(b1-4)GlcNAc
In short: as §1

[8] = molecular target: Man(a1-3)[Man(a1-6)]Man(a1-6)[Man(a1-3)]Man(b1-4)GlcNAc(b1-4)GlcNAc
In short: as §1

[9] = molecular target: Neu5Ac(a2-3)Gal(b1-3)GlcNAc(b1-6)GalNAc
In short: as §1

[10] = molecular target: Neu5Ac(a2-3)Gal(b1-3)[Fuc(a1-4)]GlcNAc
In short: as §1

[11] = molecular target: Neu5Ac(a2-3)Gal(b1-4)[Fuc(a1-3)]GlcNAc
In short: as §1

[12] = molecular target: Neu5Ac(a2-3)Gal(b1-4)[Fuc(a1-3)]GlcNAc(b1-3)Gal(b1-4)GlcNAc
In short: as §1

[13] = molecular target: Neu5Ac(a2-6)Gal(b1-4)GlcNAc(b1-2)Man(a1-3)[GlcNAc(b1-4)][Neu5Ac(a2-6)Gal(b1-4)GlcNAc(b1-2)Man(a1-6)]Man(b1-4)GlcNAc(b1-4)GlcNAc
In short: as §1

[14] = molecular target: Neu5Ac(a2-6)Gal(b1-4)GlcNAc(b1-2)Man(a1-3)[Man(a1-6)]Man(b1-4)GlcNAc(b1-4)GlcNAc
In short: as §1

[15] = molecular target: Neu5Ac(a2-6)Gal(b1-4)GlcNAc(b1-2)Man(a1-6)Man(b1-4)GlcNAc(b1-4)GlcNAc
In short: as §1

[16] = molecular target: Neu5Ac(a2-6)Gal(b1-4)GlcNAc(b1-2)[Neu5Ac(a2-6)Gal(b1-4)GlcNAc(b1-4)]Man(a1-3)[GlcNAc(b1-4)][Neu5Ac(a2-6)Gal(b1-4)GlcNAc(b1-2)[Neu5Ac(a2-6)Gal(b1-4)GlcNAc(b1-6)]Man(a1-6)]Man(b1-4)GlcNAc(b1-4)GlcNAc
In short: as §1

[17] = molecular target: Neu5Ac(a2-6)Gal(b1-4)GlcNAc(b1-2)[Neu5Ac(a2-6)Gal(b1-4)GlcNAc(b1-4)]Man(a1-3)[GlcNAc(b1-4)][Neu5Ac(a2-6)Gal(b1-4)GlcNAc(b1-4)Man(a1-6)]Man(b1-4)GlcNAc(b1-4)GlcNAc
In short: as §1

[18] = molecular target: Neu5Ac(a2-6)GlcNAc(b1-4)GlcNAc(b1-4)GlcNAc
In short: as §1

[19] = molecular target: Neu5Ac(a2-8)Neu5Ac(a2-3)[GalNAc(b1-4)]Gal(b1-4)Glc
In short: as §1

[20] = molecular target: Neu5Ac9Ac(a2-3)Gal(b1-3)GlcNAc
In short: as §1

[21] = molecular target: Neu5Gc(a2-3)Gal(b1-3)GlcNAc
In short: as §1

B1: MXA PilAct-eGFP (Myxococcus xanthus), Q59589 (protein)
chain: MRVSRFNPRNRGFTLIELMIVVAIIGILAAIAIPNFIKFQARSKQSEAKTNLKALYTAQKSFFSEKDRYSDFANEIGFAPERGNRYGYRVSAAAGDCEVRNAADLPVPAAGVPCISNDSFRFGANSAIDDPTPVVARFVPQGAAGWNTTLGVQPTIADCPNCNFFAGARGNADNEATFDDWVIAGFEGSGQVGPCSEAGNVASGTPYNTRNDVACDGAAQ
glycan array binding signal (z-score) (GalNAc(a1-3)GalNAc): -1.12
glycan array binding signal (z-score) (GalNAc6S(b1-4)GlcNAc): 0.26
glycan array binding signal (z-score) (Glc(b1-6)Glc): 1.37
glycan array binding signal (z-score) [1]: -0.245
glycan array binding signal (z-score) [2]: 0.596
glycan array binding signal (z-score) [3]: 1.45
glycan array binding signal (z-score) [4]: 0.002
glycan array binding signal (z-score) [5]: 3.99
glycan array binding signal (z-score) [6]: 3.85
glycan array binding signal (z-score) [7]: -0.168
glycan array binding signal (z-score) (Kdn(a2-3)Gal(b1-3)GlcNAc): 0.462
glycan array binding signal (z-score) (Kdn(a2-3)Gal(b1-4)GlcNAc): -0.846
glycan array binding signal (z-score) [8]: -0.784
glycan array binding signal (z-score) [9]: -0.507
glycan array binding signal (z-score) [10]: -0.236
glycan array binding signal (z-score) [11]: -0.025
glycan array binding signal (z-score) [12]: -0.9
glycan array binding signal (z-score) [13]: -1.03
glycan array binding signal (z-score) [14]: 3.09
glycan array binding signal (z-score) [15]: 2.91
glycan array binding signal (z-score) [16]: -0.369
glycan array binding signal (z-score) [17]: -0.544
glycan array binding signal (z-score) [18]: -0.645
glycan array binding signal (z-score) [19]: 3.6
glycan array binding signal (z-score) [20]: 4.29
glycan array binding signal (z-score) [21]: 0.057
